This is an account of results in PubChem BioAssay (Tox21).

A short description of test [1]: A CellTox Green Cytotoxicity Assay to monitor cytotoxicity in HEK293 cells - 32 hour (AID 1224881). Further: nearly all actives have a fitted effect of over 40% in size. A digest of the protocol:
(§1)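 Homogeneous no-lysis format: HEK293 cell suspension mixed with CellTox Green reagent, seeded, incubated 5 h at 37 C/5% CO2, then dosed by pintool with compound in DMSO.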

Test [2] can be described thus: A CellTox Green Cytotoxicity Assay to monitor cytotoxicity in HepG2 cells - 0 hour (AID 1224882). Further: nearly all actives have a fitted effect of over 35% in size. The gist of the method:
(§2)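 Fluorescent DNA-binding dye, 600 HepG2 cells/well, 5 h preincubation then compound in DMSO; same plates read at 0–40 h, 37 C.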

Test [3] in a line: A CellTox Green Cytotoxicity Assay to monitor cytotoxicity in HepG2 cells - 32 hour (AID 1224883). Further: nearly all actives have a fitted effect of over 50% in size. A digest of the protocol:
as §2

Test [4] in a line: A CellTox Green Cytotoxicity Assay to monitor cytotoxicity in HEK293 cells - 8 hour (AID 1224884). Further: nearly all actives have a fitted effect of over 35% in size. The gist of the method:
as §1

Test [5] is described as follows: qHTS RealTime-Glo MT Cell Viability Assay in HepG2 cells - 16 hour (AID 1224885). Further: nearly all actives have a fitted effect of over 50% in size. The gist of the method:
(§3)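 Cells + NanoLuc/prosubstrate dispensed (600 cells/well) → 5 h at 37 C/5% CO2 → compounds in DMSO transferred → 40 h incubation at 37 C, luminescence read at 0, 8, 16, 24, 32, 40 h.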

Test [6] is described as follows: A CellTox Green Cytotoxicity Assay to monitor cytotoxicity in HEK293 cells - 16 hour (AID 1224888). Further: nearly all actives have a fitted effect of over 35% in size. A digest of the protocol: as §1
A short description of test [7]: qHTS RealTime-Glo MT Cell Viability Assay in HepG2 cells - 0 hour (AID 1224889). Further: nearly all actives have a fitted effect of over 50% in size. Further: potency means the concentration at half of the fitted maximal effect. The gist of the method: as §3
A general note: Quantitative high-throughput screening tests each substance at several concentrations.

Test [8] in a line: A CellTox Green Cytotoxicity Assay to monitor cytotoxicity in HepG2 cells - 8 hour (AID 1224890). Further: nearly all actives have a fitted effect of over 45% in size. The gist of the method:
as §2

Test [9] is described as follows: qHTS assay to identify small molecule antagonists of the estrogen receptor alpha (ER-alpha) signaling pathway using the BG1 cell line in the presence of 0.1 nM 17-beta-estradiol - cell viability counter screen (AID 1259241). Further: nearly all actives have a fitted effect of over 40% in size. A digest of the protocol: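 VM7Luc4E2 cells (endogenous full-length ER-alpha, 4xERE-luciferase), cultured 5 days in charcoal-stripped serum, exposed to compounds with 0.1 nM 17beta-estradiol (final) for 22 hr at 37C. Viability read in same wells as live-cell protease fluorescence after 30 min.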

Test [10] can be described thus: qHTS assay to identify small molecule antagonists of the androgen receptor (AR) signaling pathway using the MDA cell line in the presence of 0.5 nM R1881 - cell viability counter screen (AID 1259242). Further: nearly all actives have a fitted effect of over 45% in size. A digest of the protocol:
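Human breast carcinoma MDA-kb2 cells, cultured without CO2, receive compounds alongside 0.5 nM (final) R1881 agonist. After 16 hr at 37C, viability is taken as live-cell protease signal.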

For test [11], the target named is Estrogen receptor (Homo sapiens) (UniProt P03372). As to the kind of experiment: qHTS assay to identify small molecule antagonists of the estrogen receptor alpha (ER-alpha) signaling pathway using the BG1 cell line in the presence of 0.1 nM 17-beta-estradiol (AID 1259244). Further: nearly all actives have a fitted effect of over 50% in size. The gist of the method: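 Seeding of stripped-serum-adapted VM7Luc4E2 cells, 24 h attachment, compound transfer, then 0.1 nM final 17beta-estradiol; after 22 h incubation, ONE-Glo reagent and luminescence reading.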
Sequence of Estrogen receptor (Homo sapiens) (P03372 whole entry, looked up): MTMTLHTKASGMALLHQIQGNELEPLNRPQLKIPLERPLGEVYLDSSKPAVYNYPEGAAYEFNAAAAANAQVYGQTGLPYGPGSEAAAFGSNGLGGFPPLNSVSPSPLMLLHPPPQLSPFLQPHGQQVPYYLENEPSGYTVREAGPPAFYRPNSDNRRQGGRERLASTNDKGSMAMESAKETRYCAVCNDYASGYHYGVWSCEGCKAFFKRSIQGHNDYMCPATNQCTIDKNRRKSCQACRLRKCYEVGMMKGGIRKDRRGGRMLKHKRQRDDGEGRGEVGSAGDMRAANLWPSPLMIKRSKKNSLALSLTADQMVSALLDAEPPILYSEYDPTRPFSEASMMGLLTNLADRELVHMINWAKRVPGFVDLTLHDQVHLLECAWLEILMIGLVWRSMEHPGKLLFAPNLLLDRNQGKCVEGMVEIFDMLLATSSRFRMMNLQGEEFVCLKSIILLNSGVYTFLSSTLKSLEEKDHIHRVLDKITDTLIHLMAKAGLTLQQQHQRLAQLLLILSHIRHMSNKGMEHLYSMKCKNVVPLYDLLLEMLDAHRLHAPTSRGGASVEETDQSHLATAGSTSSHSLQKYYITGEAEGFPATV

Test [12] in a line: qHTS assay to identify small molecule phospholipidosis (PLD) inducers (AID 1259344; active means well fitted curve in the direction sought with a large enough effect; an effect the other way counts as inactive or inconclusive). A digest of the protocol: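 Read-out is LipidTOX Red fluorescence (ex 595/em 615) imaged in HepG2 cells after 24 h compound exposure at 37 C, with Hoechst nuclear counterstain (ex 352/em 461) allowing per-cell normalisation.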
Test [13] is described as follows: qHTS assay to identify small molecule HDAC inhibitors (AID 1259364).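 Further: wild-type HCT-116 cells with endogenous class I/II HDAC activity; top concentration of the series differs between compounds; nearly all actives have a fitted effect of over 45% in size.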 The gist of the method: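 After a 2 hr compound incubation (37C, 5% CO2), HCT-116 cells seeded at 1,500/well the day before received HDAC-Glo reagent; signal read as luminescence after 30 min at room temperature.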
Test [14] in a line: qHTS assay to identify small molecule HDAC inhibitors - cell viability counter screen (AID 1259365). A digest of the protocol:
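Wild-type HCT-116 cells, 1,500/well, cultured overnight, then compound-treated 2 h at 37 C. Viability measured as ATP luminescence with CellTiter-Glo after 30 min at room temperature.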

A short description of test [15]: qHTS assay to identify small molecule agonists of the sonic hedgehog signaling (Shh) pathway - cell viability counter screen (AID 1259366). Further: nearly all actives have a fitted effect of over 50% in size. The gist of the method:
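NIH/3T3-derived Gli1-Luc reporter cells, 2,000 per well, received compound after 4 h and were treated about 23 h at 37C. Viability measured in the same wells by CellTiter-Fluor fluorescence after 1 h.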

A short description of test [16]: qHTS assay to identify small molecule agonists of the sonic hedgehog signaling (Shh) pathway (AID 1259368; calls by dose curve;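 further: NIH/3T3-derived 3T3Gli1-Luc cells carrying a stable Gli1-driven firefly luciferase reporter; series mostly up to about 92 µM; nearly all actives have a fitted effect of over 15% in size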). A digest of the protocol:
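Stable NIH/3T3 Gli1-Luc reporter clone; 24 hr cpd exposure after a 4 hr settling period; luminescence endpoint.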

A short description of test [17]: qHTS RealTime-Glo MT Cell Viability Assay in HEK293 cells - 8 hour (AID 1224887). A digest of the protocol:
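Measured as luminescence from the same continuously cultured HEK293 wells at successive time points (0, 8, 16, 24, 32, 40 h) after compound addition. Reagent present from seeding; dosing at 5 h; incubation 37 C.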

The nature of test [18]: qHTS assay to identify small molecule antagonists of the sonic hedgehog signaling (Shh) pathway - cell viability counter screen (AID 1259367). Further: nearly all actives have a fitted effect of over 55% in size. The gist of the method:
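Fluorescence read-out (CellTiter-Fluor, 1 hr at 37C) taken after 23 hr compound treatment of 3T3 Gli1-Luc cells stimulated with conditioned medium. Cells were seeded at 2,000 per well and pre-incubated 4 hr.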

Test [19] addresses Androgen receptor (Homo sapiens) (UniProt P10275). As to the kind of experiment: qHTS assay to identify small molecule antagonists of the androgen receptor (AR) signaling pathway using the MDA cell line in the presence of 0.5 nM R1881 (AID 1259243). Further: nearly all actives have a fitted effect of over 50% in size. The gist of the method: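 Cells: MDA-kb2 (MMTV-luc). Stimulus: 0.5 nM R1881. Time: 16 hr, 37C, no CO2. Detection: ONE-Glo luminescence after 30 min at RT.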

“And” between values parts separate entries of the source, which are not always exact repeats. Equal values may be shown once. Results filed as inconclusive are left out. The source made the active and inactive calls. Unless noted, the call rests on the fitted dose curve; in most records, active means well fitted curve in the direction sought with a large enough effect in the repeat runs; inconclusive means weak or mixed curves; inactive means no such curve, though single readings can be large; an effect the other way counts as inactive or inconclusive.

Sequence of Androgen receptor (Homo sapiens) (P10275 whole entry, looked up): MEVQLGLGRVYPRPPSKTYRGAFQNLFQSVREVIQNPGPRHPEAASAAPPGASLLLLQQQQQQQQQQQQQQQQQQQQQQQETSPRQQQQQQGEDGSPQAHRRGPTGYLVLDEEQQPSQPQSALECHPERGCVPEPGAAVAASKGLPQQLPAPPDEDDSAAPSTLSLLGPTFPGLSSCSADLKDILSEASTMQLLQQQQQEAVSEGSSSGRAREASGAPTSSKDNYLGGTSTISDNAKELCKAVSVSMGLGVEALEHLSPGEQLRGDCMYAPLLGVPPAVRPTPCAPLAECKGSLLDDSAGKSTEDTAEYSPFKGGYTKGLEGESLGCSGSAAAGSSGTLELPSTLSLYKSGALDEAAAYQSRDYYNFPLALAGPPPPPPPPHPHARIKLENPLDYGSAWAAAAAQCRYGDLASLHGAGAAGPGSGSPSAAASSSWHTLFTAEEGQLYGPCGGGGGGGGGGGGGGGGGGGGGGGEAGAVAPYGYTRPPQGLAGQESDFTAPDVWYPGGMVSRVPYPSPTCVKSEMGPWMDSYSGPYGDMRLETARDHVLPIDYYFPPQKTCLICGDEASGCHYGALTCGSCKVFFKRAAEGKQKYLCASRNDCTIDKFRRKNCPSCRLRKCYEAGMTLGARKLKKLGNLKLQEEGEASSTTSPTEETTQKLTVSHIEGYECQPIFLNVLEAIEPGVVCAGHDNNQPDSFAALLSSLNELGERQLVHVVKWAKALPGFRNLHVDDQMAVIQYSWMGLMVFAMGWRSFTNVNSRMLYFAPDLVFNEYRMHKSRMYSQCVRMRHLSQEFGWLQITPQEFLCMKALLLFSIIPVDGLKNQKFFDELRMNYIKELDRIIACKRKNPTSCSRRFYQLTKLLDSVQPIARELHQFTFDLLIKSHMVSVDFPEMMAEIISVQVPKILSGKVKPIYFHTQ

As to `C/C=C/C(=O)N(CC)c1ccccc1C`, the Potency entry in [1], in test [2], in [3], in [4], in [5] and in test [6] was “inactive” each time. In addition, the Potency result in test [7], in [8], in test [9], in [10], in [11] and in test [12] was “inactive” throughout. For the same compound, the Potency result in [13], in test [15] and in test [16] was “inactive” each time. The result in test [14] was inactive.
For the compound `CCCCCCCCCCCCO`, the Potency result in test [1], in test [2], in test [3], in [4], in test [5] and in test [17] was “inactive” each time. The Potency result in test [6], in test [7], in test [8], in test [9], in test [10] and in [11] was “inactive” in each case. Also, the Potency entry in [13], in test [15], in test [18] and in [16] was “inactive” throughout. Also, the outcome in test [14] was inactive.
Regarding `Nc1ccc2c(O)cc(S(=O)(=O)O)cc2c1`, the Potency result in test [1], in test [2], in [3], in [4], in [5] and in test [6] was “inactive” each time. Further, the Potency entry in test [7], in test [8], in test [13] and in test [16] was “inactive” throughout. Besides, the call in test [14] was inactive.
Consider `FC(F)(F)C(Cl)Br` (stereo not given), for which the Potency entry in test [1], in test [2], in test [3], in test [4], in [5] and in test [6] was “inactive” each time. For the same compound, the Potency entry in test [7], in [8], in test [9], in test [10], in test [11] and in test [12] was “inactive” throughout. Moreover, the Potency result in [13], in [15], in [18] and in [16] was “inactive” in each case. Also, the compound was classed as inactive in [14].
Regarding `CC1(C)O[C@@H]2C[C@H]3[C@@H]4C[C@H](F)C5=CC(=O)C=C[C@]5(C)[C@@]4(F)[C@@H](O)C[C@]3(C)[C@]2(C(=O)CO)O1`, the Potency entry in [1], in [2], in test [3], in test [4], in test [5] and in [6] was “inactive” each time. Further, the Potency result in [8], in test [9], in test [10], in test [11], in test [12] and in [13] was “inactive” in each case. The Potency entry in [15] and in test [16] was “inactive” throughout. Further, the Potency in test [7] is 3.89 µM (active) and 9.52 µM (active). Besides, the result in [14] was inactive.
In the case of `ClC/C=C/CCl`, the Potency result in [1], in [2], in test [3], in test [4], in [5] and in test [17] was “inactive” throughout. Further, the Potency result in test [6], in test [7], in test [8], in test [9], in [10] and in [11] was “inactive” each time. Moreover, the Potency entry in test [13], in test [15] and in test [16] was “inactive” each time. Also, the call in [14] was inactive.
On to `CC1(C)C(C=C(Cl)Cl)C1C(=O)OCc1cccc(Oc2ccccc2)c1` (stereo not given), for which the Potency result in test [1], in [2], in test [3], in test [5], in test [17] and in [6] was “inactive” each time. Besides, the Potency entry in test [7], in test [8], in [10], in test [19], in test [11] and in test [12] was “inactive” each time. Also, the Potency entry in test [13], in test [15], in test [18] and in [16] was “inactive” in each case. Also, in test [14], the compound was called inactive.
